Screening data as filed in PubChem.
Hits are enriched below; roughly 2% of the tested compounds scored in any of these assays.
PKD1 inh – PKD1 (human) kinase inhibition. Q15139. PKD1 kinase fluorescence polarization assay. inhibition, % (test concentration not listed). 200,000 compounds, 0.056% hits. AID 797; in the data active = inhibition above about 50%
Hsp70 activator – transcriptional activators of Hsp70 | activation, % at 10 µM | 200,000 compounds, 0.04% hits | HeLa Hsp70 promoter luciferase reporter, luminescence; scaled: vehicle 0, proteasome-inhibitor control 100%;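 active = activation above the mean across all tested compounds plus 3 SD, cutoff set per campaign, cut at about 5.5% in these data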;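 also: 100% = MG132 at 30 µM as the positive control and 0% = DMSO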
Wee1 stabilizer – inhibitors of human Wee1 degradation; P30291; HeLa Luc-Wee1K328M stability, luciferase luminescence; 100% = proteasome inhibitor MG132 effect; reporter increase, % at 5 µM; 220,000 compounds, 1.2% hits; AID 1321;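 active = activation above the mean of all tested compounds plus 3 SD, set per screening run, cut at about 8.8% in these data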;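 also: cells exposed to compound for 20 h before luminescence read; 0% = DMSO alone and 100% = MG132 at 30 µM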
Target sequence (P30291 whole entry K328M): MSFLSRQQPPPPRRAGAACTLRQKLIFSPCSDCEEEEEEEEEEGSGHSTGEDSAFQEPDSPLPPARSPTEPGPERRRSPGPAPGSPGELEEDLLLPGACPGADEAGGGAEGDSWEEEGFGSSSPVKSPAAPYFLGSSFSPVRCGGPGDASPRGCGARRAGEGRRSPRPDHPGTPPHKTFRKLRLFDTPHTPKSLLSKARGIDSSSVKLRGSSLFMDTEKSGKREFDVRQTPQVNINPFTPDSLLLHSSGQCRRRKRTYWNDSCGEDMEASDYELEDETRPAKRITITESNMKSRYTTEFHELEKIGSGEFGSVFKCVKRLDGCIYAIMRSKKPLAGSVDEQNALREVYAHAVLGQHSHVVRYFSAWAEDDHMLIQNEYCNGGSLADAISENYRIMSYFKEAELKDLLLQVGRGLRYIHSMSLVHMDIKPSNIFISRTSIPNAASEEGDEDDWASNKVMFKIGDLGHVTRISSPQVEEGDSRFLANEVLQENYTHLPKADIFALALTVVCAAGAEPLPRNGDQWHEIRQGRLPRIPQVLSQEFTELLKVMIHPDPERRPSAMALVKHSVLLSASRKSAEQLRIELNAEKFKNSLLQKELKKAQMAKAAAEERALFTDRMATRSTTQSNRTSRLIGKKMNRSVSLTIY
Efa HMGR inh – inhibitors of class II HMG-CoA reductase from Enterococcus faecalis; purified E. faecalis HMGR, NADPH absorbance 340 nm kinetic; inhibition, % at 10 µM; 190,000 compounds, 0.41% hits; AID 1066;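 active = inhibition above a set limit, the median over all tested compounds plus 3 SD, cut at about 9.5% in these data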;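 also: enzyme runs in reverse so mevalonate oxidation gives rising NADPH absorbance; 0% = complete reaction with DMSO and 100% = background rate lacking mevalonate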
Arbovirus anti – arbovirus infection inhibition | inhibition, % at 10 µM | 200,000 compounds, 0.37% hits | AID 1251 | arbovirus infection cell-based antiviral screen; in the data active = inhibition above about 30%
Starred values were filed as active, the others as inactive; / = no result given.

SMILES	PKD1 inh	Hsp70 activator	Wee1 stabilizer	Efa HMGR inh	Arbovirus anti
CC(C)Sc1nsc2nc(=O)c(/C=C3\C=Nc4ccccc43)c(N)n12	-3	0	2	-2	34*
Cc1ccc(S(=O)(=O)/C(C#N)=C/c2c(N3CCC(C(N)=O)CC3)nc3ccccn3c2=O)cc1	-14	0	0	11*	-4
Cc1cc2cccc(C)c2nc1SCC(=O)NNC(=O)c1ccco1	-6	0	3	14*	2
FC(F)(F)c1ccc(Oc2ccc3ccccc3c2Br)nc1	-16	0	-3	-3	35*
O=C(CN1C(=O)NC(CCc2ccccc2)C1=O)NC1CC1 (configuration not stated)	-1	0	11*	-2	19
Cc1cccc(C)c1NC(=O)c1cccc(COc2cc(Cl)ccc2Cl)c1	-5	0	9.0*	-9	-12
COC(CNC(=O)c1cccnc1)OC	1	0	0	-4	-4
NC(N)=N/N=C/c1cccc([N+](=O)[O-])c1O	-3	0	1	-1	-2
O=C(CSc1nc(-c2ccccc2)nc2ccccc12)Nc1cccc(C(=O)O)c1	9	0	1	-3	10
CCN1CCN(c2c(Cl)cccc2NC(=O)c2ccc([N+](=O)[O-])cc2)CC1	1	0	-2	-10	1
Cc1cc(C)nc(/N=c2/ssnc2Cl)c1	-4	0	-1	12*	-28
COc1ccc2[nH]c3c(c2c1)CCn1c-3nc2ccccc2c1=O	-4	0	13*	0	1
C=C(C)CC1(NC(C)c2ccccc2)CCCCC1 (configuration not stated)	-12	0	-2	-1	1
CC(C)C(=O)NNc1ccc(C(F)(F)F)cn1	/	/	-2	/	/
Cc1ccc(/C=N/NC(=O)NC23CC4CC(CC(C4)C2)C3)o1	/	/	10*	/	/
O=C(CSc1nc(O)cc(=O)[nH]1)Nc1ccc2c(c1)CCC2	-2	-1	7	-2	-5
Cc1cccc(-n2c(N)c(-c3nc4ccccc4n3C)c3nc4ccccc4nc32)c1	6	0	-2	-4	6
Cc1cc(F)ccc1S(=O)(=O)N1CCCOC1CNC(=O)C(=O)NCc1ccco1 (configuration not stated)	-10	0	9.1*	2	-1
COc1ccc2c(c1)c(C(=O)N/N=C/c1cn(C)c3ccccc13)c(C)n2C	/	/	9.4*	/	/
CCOC(=O)CNC(=O)C1CCCc2c1[nH]c1ccc(Cl)cc21 (configuration not stated)	-1	0	10*	-8	4
CC1CCC/C(=C\Nc2ccc(O)cc2)C1=O (configuration not stated)	0	0	0	0	-24
CC(C)c1nc2c(c(=O)c3ccccc3n2C)c(=O)n1CCc1ccccc1	/	/	10*	/	/
CCCCCN1C(=O)Cn2c(nc3ccccc3c2=O)C1C (configuration not stated)	-12	0	1	-1	3
COc1ccc(/C=C/C(=O)c2ccccc2O)cc1	-10	0	4	-5	-7
COc1ccc(-c2ccc(SCC(=O)c3ccccc3)nn2)cc1OC	0	0	1	11*	-19
SMILES	PKD1 inh	Hsp70 activator	Wee1 stabilizer	Efa HMGR inh	Arbovirus anti
O=C(Nc1ccc(N2CCOCC2)c(Cl)c1)c1ccc([N+](=O)[O-])o1	-9	0	3	26*	-40
Cc1c(C(=O)NCCSCc2c(F)cccc2Cl)cnn1-c1ccc(F)cc1	/	/	2	/	/
CC(=O)c1cccc(NC(=O)Cn2nc(-c3ccccc3Cl)ccc2=O)c1	-1	0	11*	-2	-4
COC(=O)c1ccc(C)c(NC(=O)c2nn(C)c(=O)c3ccccc23)c1	9	0	8.9*	-2	-10
COC(=O)c1ccc(NC(=S)NNC(=O)c2ccccc2)cc1	3	0	-2	-1	11
COc1ccc(-c2csc(NC(=O)C3=NN(c4ccccc4)C(=O)CC3)n2)cc1	1	0	-3	-1	31*
COc1ccc(CN(C(=O)CSc2nnc(-c3ccc(F)cc3)o2)c2ccc(F)cc2)cc1	-1	0	-2	-2	31*
O=C(/C=C/c1ccccc1)N/C(=C/c1ccccc1)C(=O)NCCCO	-9	0	2	-7	-4
CN(C(=O)COc1ccccc1C(=O)NCCOc1ccccc1)c1ccccc1	8	-1	1	-5	-33
Cc1cccc(NC2=C(NCCO)C(=O)c3ccccc3C2=O)c1	0	0	9.3*	-6	8
COCCC(=O)N1CCCC(C(=O)c2ccc3c4c(cccc24)CC3)C1 (configuration not stated)	3	0	3	11*	6
O=C(O)CCC(NC(=S)Nc1ccccc1)C(=O)O (configuration not stated)	/	/	1	/	/
CC12CN(C(=S)Nc3ccccc3)CC(C)(CN(C(=S)Nc3ccccc3)C1)C2=O	6	0	1	-7	3
Cn1c(=O)cc(OCCCC(=O)NCc2ccccn2)c2ccccc21	-7	0	5	-2	-6
COC(=O)c1ccc(=O)n(CC(=O)c2ccc(Cl)cc2)c1	-2	0	2	-1	7
Cc1ccc(NCC(=O)c2ccc([N+](=O)[O-])cc2)cc1	-1	0	9.4*	3	-15
Cc1c(NC(=S)NC(=O)C(C)(C)C)c(=O)n(-c2ccccc2)n1C	-1	0	-1	-3	4
CN1/C(=C\C(=O)COC(=O)CNC(=O)c2ccc3ccccc3c2)C(C)(C)c2ccccc21	1	0	-2	-4	11
Clc1ccc(NNc2ccnc3cc(Cl)ccc23)cc1	0	0	1	15*	-6
Cc1cc(C)n2nc(SCc3nnc(-c4ccccc4Br)o3)nc2n1	0	0	1	-3	0
O=C(Nc1ccc2c(c1)OCCO2)c1ccc(Br)o1	7	0	9.4*	-6	0
CN(C(=O)c1ccc(COc2ccccc2Br)o1)c1ccccc1	-4	0	2	-10	4
Cc1cccc(S(=O)(=O)Nc2nc3ccccc3nc2Nc2ccc3c(c2)OCO3)c1	0	0	6	-6	17
CC1=[N+](C)c2ccc3ccccc3c2C1(C)C	8	0	-2	-4	-13
Cc1c(N2C(=O)C(=O)/C(=C(/O)c3ccc(Cl)cc3)C2c2ccccc2)c(=O)n(-c2ccccc2)n1C (configuration not stated)	-8	0	-2	0	-7
SMILES	PKD1 inh	Hsp70 activator	Wee1 stabilizer	Efa HMGR inh	Arbovirus anti
COC(=O)C(NC(C)=O)(Nc1ccc(C)cn1)C(F)(F)F (configuration not stated)	/	/	3	/	/
O=C(CN1C2CCC1CC(NC(=O)Nc1ccccc1)C2)NCc1ccco1 (configuration not stated)	-5	0	10*	-2	5
CC1=C(C(=O)OCc2ccccc2)C(/C=C/c2ccccc2)NC(=S)N1 (configuration not stated)	0	0	1	10*	-33
N/C(=N\OC(=O)c1ccc2c(c1)OCO2)c1ccncc1	/	/	1	/	/
O=C(O)CCCC(=O)N1CCCC1	5	0	1	-8	6
O=C(O)c1ccc(Nc2nc(-c3cccnc3)nc3ccccc23)cc1	-5	0	1	-7	6
